Consider one sequence from publication PMC7862700, “An all-to-all approach to the identification of sequence-specific readers for epigenetic DNA modifications on cytosine”.

What all share (assay): DAPPL (digital affinity profiling via proximity ligation, sequencing); 10 mM Tris-HCl pH 7.5, 50 mM NaCl, 1 mM DTT, 4% glycerol, room temperature, 30 min; GST-TFs on glutathione beads, 16-mer random dsDNA library, 0.1% formaldehyde crosslink after washing; high values mean tight binding
Test [1] addresses T1, FEV (Homo sapiens, UniProt Q99581 1-238).
T1 sequence: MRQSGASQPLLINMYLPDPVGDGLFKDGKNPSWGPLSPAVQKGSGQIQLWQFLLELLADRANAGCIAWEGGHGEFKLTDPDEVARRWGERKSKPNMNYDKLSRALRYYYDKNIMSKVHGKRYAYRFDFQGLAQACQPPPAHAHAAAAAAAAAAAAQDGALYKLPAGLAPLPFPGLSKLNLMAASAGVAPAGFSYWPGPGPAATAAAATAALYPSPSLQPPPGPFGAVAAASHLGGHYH
Conditions: protein: recombinant; tags: N-terminal GST; dsDNA, one strand shown. The procedure, abridged:
(§1)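 After expression in yeast as GST fusions, human transcription factors were bound to glutathione beads, DNA-barcoded and mixed with a tag-only sample. The pools were incubated with 200 nmole of a 16-mer random double-stranded DNA library in Tris/NaCl/DTT/glycerol buffer (30 min, room temperature), washed and crosslinked with 0.1% formaldehyde. Proximity ligation with BsaI/T4 ligase ran for 1 h at 37 °C, before PCR amplification and sequencing on an Illumina NextSeq500. Binding signal is a hexamer's read frequency for a factor divided by its frequency for the tag-only sample.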

The target in test [2] is ETV5 (Homo sapiens, UniProt P41161 1-510). To be noted: protein: recombinant; tags: N-terminal GST; dsDNA, one strand shown. Summed up: as §1
The target of test [3] is HSF1 (Homo sapiens, UniProt Q00613 1-529). To be noted: protein: recombinant; tags: N-terminal GST; chain copies: 3; dsDNA, one strand shown. The procedure, abridged:
as §1

For test [4], the target named is T2, SPIC (Homo sapiens, UniProt Q8N5J4 1-248).
T2 sequence: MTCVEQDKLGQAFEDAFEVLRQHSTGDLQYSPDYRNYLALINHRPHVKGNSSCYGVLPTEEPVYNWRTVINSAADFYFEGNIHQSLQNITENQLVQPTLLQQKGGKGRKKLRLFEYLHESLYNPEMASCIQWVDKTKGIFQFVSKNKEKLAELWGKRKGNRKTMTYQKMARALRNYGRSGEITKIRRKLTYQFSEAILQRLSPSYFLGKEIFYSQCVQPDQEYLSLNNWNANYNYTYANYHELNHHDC
Conditions: protein: recombinant; tags: N-terminal GST; dsDNA, one strand shown. The procedure, abridged: as §1

Test [5] concerns the target ELF4 (Homo sapiens, UniProt Q99607 1-663). To be noted: protein: recombinant; tags: N-terminal GST; dsDNA, one strand shown. The procedure, abridged:
as §1

For test [6], the target named is T3, ELK4 (Homo sapiens, UniProt P28324-2 1-405).
T3 sequence: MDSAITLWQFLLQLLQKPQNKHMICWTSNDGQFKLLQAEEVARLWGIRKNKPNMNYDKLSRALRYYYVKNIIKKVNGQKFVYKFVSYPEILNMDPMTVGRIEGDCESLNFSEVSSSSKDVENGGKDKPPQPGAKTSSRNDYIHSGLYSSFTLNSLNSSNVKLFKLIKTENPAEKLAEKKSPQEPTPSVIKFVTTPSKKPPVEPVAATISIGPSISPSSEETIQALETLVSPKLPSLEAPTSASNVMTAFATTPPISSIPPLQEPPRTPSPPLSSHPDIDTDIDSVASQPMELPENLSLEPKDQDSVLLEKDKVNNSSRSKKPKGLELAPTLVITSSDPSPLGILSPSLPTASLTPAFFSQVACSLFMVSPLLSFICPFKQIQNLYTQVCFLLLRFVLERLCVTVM
Conditions: protein: recombinant; tags: N-terminal GST; dsDNA, one strand shown. Summed up:
as §1

In test [7] the target is T4, ETV2 (Homo sapiens, UniProt O00321 1-342).
T4 sequence: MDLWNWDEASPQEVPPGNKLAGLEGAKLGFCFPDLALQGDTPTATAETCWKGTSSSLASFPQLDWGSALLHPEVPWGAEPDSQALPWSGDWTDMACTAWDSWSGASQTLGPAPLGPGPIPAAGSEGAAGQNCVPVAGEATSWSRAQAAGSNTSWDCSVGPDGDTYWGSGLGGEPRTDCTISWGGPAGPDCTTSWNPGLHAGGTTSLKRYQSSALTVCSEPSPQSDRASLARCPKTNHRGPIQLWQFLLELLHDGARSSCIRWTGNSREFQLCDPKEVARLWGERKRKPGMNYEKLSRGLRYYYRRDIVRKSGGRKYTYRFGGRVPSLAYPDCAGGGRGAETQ
To be noted: protein: recombinant; tags: N-terminal GST; dsDNA, one strand shown. Summed up:
as §1

Test [8] addresses T5, ELF3 (Homo sapiens, UniProt P78545 1-371).
T5 sequence: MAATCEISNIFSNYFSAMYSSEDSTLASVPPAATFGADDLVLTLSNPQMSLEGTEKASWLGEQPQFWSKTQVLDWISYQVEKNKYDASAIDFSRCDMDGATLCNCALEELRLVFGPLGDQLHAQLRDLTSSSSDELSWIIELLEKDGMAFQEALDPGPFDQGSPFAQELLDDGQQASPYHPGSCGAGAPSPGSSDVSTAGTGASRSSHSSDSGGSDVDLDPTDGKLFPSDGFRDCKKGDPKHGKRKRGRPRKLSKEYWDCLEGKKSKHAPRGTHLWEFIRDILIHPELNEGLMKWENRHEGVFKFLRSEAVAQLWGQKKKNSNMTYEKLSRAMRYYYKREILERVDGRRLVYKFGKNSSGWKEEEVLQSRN
Conditions: protein: recombinant; tags: N-terminal GST; dsDNA, one strand shown. Summed up:
as §1

Test [9] addresses CRX (Homo sapiens, UniProt O43186 1-299). To be noted: protein: recombinant; tags: N-terminal GST; dsDNA, one strand shown. Summed up:
as §1

Test [10] concerns the target ETV1 (Homo sapiens, UniProt P50549 1-477). Conditions: protein: recombinant; tags: N-terminal GST; dsDNA, one strand shown. Summed up: as §1
For test [11], the target named is T6, ERF (Homo sapiens, UniProt P50548 1-548).
T6 sequence: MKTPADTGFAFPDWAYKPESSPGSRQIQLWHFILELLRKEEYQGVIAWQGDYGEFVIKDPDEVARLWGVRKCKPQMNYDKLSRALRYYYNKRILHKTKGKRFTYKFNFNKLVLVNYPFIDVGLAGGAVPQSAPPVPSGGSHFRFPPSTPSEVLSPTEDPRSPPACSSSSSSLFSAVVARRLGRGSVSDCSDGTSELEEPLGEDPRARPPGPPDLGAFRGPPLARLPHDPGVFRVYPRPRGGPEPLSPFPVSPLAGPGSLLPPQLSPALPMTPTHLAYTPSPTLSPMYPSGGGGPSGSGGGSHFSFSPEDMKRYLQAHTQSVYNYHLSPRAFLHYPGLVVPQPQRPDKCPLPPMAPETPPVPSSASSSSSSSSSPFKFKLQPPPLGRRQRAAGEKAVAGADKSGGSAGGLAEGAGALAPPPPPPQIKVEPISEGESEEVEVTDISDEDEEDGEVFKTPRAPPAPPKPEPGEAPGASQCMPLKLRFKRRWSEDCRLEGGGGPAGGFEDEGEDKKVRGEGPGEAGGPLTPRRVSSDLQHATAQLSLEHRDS
Conditions: protein: recombinant; tags: N-terminal GST; dsDNA, one strand shown. The procedure, abridged: as §1

Test [12] deals with T7, ETV3L (Homo sapiens, UniProt Q6ZN32 1-361).
T7 sequence: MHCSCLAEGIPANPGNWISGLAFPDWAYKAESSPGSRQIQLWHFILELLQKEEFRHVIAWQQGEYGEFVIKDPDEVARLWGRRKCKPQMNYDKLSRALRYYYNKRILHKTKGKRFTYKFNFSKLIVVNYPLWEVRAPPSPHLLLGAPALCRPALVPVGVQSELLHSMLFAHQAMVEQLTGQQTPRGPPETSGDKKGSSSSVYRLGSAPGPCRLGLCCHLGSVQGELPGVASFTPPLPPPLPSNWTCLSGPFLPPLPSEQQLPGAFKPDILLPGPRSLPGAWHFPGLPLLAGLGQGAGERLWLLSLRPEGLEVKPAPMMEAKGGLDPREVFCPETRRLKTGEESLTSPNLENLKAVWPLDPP
Conditions: protein: recombinant; tags: N-terminal GST; dsDNA, one strand shown. Summed up:
as §1

Test [13] deals with T8, ETS2 (Homo sapiens, UniProt P15036 1-469).
T8 sequence: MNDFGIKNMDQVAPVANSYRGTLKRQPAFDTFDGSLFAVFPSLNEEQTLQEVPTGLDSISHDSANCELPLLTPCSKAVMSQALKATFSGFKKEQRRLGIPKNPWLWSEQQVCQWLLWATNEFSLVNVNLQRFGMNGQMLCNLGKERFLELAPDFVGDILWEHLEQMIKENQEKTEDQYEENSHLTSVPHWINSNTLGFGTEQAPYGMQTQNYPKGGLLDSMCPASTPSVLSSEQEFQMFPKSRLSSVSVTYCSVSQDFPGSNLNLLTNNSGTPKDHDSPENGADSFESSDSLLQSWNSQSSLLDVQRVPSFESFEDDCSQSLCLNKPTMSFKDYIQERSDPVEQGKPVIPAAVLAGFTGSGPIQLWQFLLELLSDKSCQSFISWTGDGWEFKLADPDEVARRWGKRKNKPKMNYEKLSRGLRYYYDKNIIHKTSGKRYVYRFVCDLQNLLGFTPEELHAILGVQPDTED
To be noted: protein: recombinant; tags: N-terminal GST; dsDNA, one strand shown. Summed up:
as §1

Test [14] deals with T9, SPDEF (Homo sapiens, UniProt O95238 1-335).
T9 sequence: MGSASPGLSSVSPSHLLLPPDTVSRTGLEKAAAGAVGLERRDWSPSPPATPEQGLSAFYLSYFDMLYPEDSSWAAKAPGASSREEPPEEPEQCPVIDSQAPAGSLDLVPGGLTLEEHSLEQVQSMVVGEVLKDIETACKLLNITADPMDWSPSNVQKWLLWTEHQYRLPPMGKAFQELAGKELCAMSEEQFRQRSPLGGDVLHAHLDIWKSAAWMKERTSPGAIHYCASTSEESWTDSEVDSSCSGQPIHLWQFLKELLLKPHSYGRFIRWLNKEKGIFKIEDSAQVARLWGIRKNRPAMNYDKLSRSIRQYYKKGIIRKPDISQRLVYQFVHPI
Conditions: protein: recombinant; tags: N-terminal GST; dsDNA, one strand shown. The procedure, abridged: as §1

Test [15] deals with T10, ETV7 (Homo sapiens, UniProt Q9Y603 1-341).
T10 sequence: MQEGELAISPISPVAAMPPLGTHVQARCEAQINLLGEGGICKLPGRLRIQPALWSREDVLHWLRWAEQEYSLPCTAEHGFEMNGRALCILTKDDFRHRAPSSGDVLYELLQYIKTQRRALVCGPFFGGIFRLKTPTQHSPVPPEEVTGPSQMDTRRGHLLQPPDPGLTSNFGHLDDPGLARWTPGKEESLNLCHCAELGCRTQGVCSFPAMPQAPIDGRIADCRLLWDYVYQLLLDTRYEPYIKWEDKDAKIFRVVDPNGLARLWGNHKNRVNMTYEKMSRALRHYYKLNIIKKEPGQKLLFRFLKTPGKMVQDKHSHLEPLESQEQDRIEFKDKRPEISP
Conditions: protein: recombinant; tags: N-terminal GST; dsDNA, one strand shown. The procedure, abridged:
as §1

Test [16] addresses T11, ELF5 (Homo sapiens, UniProt Q9UKW6-2 1-255).
T11 sequence: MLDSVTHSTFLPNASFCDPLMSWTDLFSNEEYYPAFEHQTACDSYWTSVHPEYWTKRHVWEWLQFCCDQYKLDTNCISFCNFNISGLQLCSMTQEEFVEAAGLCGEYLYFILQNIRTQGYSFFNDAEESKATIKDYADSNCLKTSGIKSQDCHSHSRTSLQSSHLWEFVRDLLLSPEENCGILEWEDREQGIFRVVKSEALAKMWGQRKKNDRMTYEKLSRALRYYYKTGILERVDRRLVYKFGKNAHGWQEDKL
Conditions: protein: recombinant; tags: N-terminal GST; dsDNA, one strand shown. Summed up:
as §1

Test [17] has as its target T12, ETV3 (Homo sapiens, UniProt P41162-2 1-143).
T12 sequence: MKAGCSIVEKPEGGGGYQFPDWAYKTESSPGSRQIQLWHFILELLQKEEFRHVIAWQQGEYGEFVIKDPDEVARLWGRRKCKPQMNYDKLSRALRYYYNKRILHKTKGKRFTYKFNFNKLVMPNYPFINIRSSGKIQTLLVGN
To be noted: protein: recombinant; tags: N-terminal GST; dsDNA, one strand shown. The procedure, abridged:
as §1

Test [18] deals with ETV6 (Homo sapiens, UniProt P41212 1-452). To be noted: protein: recombinant; tags: N-terminal GST; dsDNA, one strand shown. Summed up:
as §1

Chain of ELF4 (Q99607 whole entry): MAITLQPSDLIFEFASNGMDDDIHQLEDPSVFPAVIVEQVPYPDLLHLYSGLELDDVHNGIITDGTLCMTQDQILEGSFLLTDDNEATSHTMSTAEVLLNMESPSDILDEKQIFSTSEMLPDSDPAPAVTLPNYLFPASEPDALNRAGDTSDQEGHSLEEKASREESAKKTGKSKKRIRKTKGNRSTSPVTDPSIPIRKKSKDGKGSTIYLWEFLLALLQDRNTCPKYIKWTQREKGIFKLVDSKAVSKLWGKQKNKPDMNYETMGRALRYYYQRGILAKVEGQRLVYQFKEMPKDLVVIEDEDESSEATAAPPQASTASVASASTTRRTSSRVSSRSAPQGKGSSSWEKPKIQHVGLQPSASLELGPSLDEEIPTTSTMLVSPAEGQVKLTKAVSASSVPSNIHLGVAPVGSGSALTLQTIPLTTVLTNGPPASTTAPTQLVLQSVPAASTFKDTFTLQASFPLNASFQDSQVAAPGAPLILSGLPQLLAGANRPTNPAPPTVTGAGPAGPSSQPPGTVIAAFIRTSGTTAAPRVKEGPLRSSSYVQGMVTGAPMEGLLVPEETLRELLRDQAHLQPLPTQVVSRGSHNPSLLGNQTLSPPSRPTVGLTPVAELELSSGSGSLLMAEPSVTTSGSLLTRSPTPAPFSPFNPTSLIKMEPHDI
Chain of ETV6 (P41212 whole entry): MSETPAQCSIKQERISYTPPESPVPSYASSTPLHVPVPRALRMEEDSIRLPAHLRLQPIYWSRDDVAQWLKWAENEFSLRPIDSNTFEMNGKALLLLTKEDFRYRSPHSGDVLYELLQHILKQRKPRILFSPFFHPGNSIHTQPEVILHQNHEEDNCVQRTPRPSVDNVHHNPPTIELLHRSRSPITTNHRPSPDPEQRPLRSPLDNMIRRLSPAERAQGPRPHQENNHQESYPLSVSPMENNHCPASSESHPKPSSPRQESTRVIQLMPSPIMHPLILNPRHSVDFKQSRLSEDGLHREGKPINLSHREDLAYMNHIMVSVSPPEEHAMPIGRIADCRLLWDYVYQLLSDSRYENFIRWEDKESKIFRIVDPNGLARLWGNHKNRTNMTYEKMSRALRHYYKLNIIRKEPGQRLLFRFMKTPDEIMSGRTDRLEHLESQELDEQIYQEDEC
Chain of ETV5 (P41161 whole entry): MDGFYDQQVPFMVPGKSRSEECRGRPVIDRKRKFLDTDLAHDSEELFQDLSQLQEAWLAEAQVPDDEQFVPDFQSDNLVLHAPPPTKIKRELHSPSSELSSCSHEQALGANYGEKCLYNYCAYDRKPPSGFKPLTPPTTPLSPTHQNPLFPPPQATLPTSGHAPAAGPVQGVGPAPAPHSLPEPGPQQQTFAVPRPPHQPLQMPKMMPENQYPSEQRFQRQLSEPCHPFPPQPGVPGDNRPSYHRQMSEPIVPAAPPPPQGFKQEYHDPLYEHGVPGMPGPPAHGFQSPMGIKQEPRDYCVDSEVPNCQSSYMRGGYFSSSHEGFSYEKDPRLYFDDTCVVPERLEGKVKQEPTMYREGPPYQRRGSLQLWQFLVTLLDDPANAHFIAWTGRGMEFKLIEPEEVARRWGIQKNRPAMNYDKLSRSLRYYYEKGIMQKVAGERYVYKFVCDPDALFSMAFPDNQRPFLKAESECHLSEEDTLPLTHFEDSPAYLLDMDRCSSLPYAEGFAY
Chain of CRX (O43186 whole entry): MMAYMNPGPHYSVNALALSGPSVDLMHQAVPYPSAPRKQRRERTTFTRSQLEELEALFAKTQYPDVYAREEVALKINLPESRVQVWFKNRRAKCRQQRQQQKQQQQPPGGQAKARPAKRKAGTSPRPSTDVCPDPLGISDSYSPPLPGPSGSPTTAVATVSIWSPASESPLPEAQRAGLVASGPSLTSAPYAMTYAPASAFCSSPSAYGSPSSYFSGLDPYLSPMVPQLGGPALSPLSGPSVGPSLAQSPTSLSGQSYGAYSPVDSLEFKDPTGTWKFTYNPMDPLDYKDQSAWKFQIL
Chain of HSF1 (Q00613 whole entry): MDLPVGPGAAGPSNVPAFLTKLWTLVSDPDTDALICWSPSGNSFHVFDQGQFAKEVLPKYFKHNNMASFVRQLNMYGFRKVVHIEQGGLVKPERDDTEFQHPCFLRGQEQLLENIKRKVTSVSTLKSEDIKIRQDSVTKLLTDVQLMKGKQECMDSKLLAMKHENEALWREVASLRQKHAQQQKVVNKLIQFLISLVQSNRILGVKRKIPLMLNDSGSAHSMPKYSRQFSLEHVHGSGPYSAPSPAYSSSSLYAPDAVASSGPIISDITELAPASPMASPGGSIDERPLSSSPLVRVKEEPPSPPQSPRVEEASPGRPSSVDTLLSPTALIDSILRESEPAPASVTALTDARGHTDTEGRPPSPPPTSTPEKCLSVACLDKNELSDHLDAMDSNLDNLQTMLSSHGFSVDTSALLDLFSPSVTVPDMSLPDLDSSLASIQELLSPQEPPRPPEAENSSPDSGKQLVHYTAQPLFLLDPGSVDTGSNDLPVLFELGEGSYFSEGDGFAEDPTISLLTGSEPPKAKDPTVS
Chain of ETV1 (P50549 whole entry): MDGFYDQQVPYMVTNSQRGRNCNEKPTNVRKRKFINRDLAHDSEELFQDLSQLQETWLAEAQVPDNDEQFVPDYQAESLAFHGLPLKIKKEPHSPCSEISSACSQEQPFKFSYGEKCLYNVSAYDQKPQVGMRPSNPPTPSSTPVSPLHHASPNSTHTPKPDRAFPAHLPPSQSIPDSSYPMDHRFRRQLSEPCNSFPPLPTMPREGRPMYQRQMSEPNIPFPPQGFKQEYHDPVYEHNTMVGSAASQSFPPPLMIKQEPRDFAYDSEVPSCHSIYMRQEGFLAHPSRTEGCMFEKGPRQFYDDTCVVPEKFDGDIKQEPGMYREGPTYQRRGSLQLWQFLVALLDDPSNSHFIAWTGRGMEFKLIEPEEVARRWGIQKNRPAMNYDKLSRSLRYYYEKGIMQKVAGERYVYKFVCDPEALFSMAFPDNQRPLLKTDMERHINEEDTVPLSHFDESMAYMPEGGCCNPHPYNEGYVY

Regarding TCCAAC, the binding signal in test [1] is 1.21 fold enrichment (6-mer frequency, TF over GST control); in test [2], 1.14 fold enrichment (6-mer frequency, TF over GST control); in [3], 1.11 fold enrichment (6-mer frequency, TF over GST control); in test [4] it was 1.26 fold enrichment (6-mer frequency, TF over GST control); in test [5] it was 1.24 fold enrichment (6-mer frequency, TF over GST control); in [6] it was 1.21 fold enrichment (6-mer frequency, TF over GST control). Besides, the binding signal in [7] was 1.22 fold enrichment (6-mer frequency, TF over GST control); in [8], 1.23 fold enrichment (6-mer frequency, TF over GST control); in test [9] it was 1.05 fold enrichment (6-mer frequency, TF over GST control); in [10], 1.2 fold enrichment (6-mer frequency, TF over GST control); in [11], 1.2 fold enrichment (6-mer frequency, TF over GST control); in test [12], 1.18 fold enrichment (6-mer frequency, TF over GST control). In addition, the binding signal was 1.25 fold enrichment (6-mer frequency, TF over GST control) in test [13]; 1.28 fold enrichment (6-mer frequency, TF over GST control) in test [14]; 1.32 fold enrichment (6-mer frequency, TF over GST control) in test [15]; 1.12 fold enrichment (6-mer frequency, TF over GST control) in [16]; 1.2 fold enrichment (6-mer frequency, TF over GST control) in test [17]; 1.14 fold enrichment (6-mer frequency, TF over GST control) in test [18].
